Screening data deposited in PubChem BioAssay by National Center for Advancing Translational Sciences (NCATS).
PINK1 expr mod = PINK1 expression modulation; PINK1 immunofluorescence, high-content cytometry, 24 h; Potency, µM (doses to about 76.6 µM), for inactives: top-dose activation (PINK1 increase), usual class: activators; actives 0.2% (n = 410,000); AID 624263; active = well fitted activation curve with a large enough effect; inconclusive = small, poorly fitted or top-dose-only effect; cell line not stated here; also: potency is read from the fitted curve at half-maximal effect; % of control where 0% means no effect; nearly all actives have a fitted effect of over 65% in size
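Measures PINK1 amount and localization on or inside mitochondria by immunofluorescence. Stable cells get compounds at 5 concentrations for 24 hours before fixation and staining; CCCP controls included.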
Vif-APOBEC3F blk = inhibitors of Vif-A3F interaction; HeLa A3F-eYFP + Vif (tagged APOBEC3F with the HIV-1 protein that degrades it), YFP fluorescence increase; Potency, µM (highest dose often 46.1 µM), for inactives: at the highest dose activity, negative = active; actives 0.2% (n = 390,000); also: potency is read from the fitted curve at half-maximal effect; % of control where 0% means no effect; nearly all actives have a fitted effect of over 65% in size
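HeLa cells stably expressing Vif plus C-terminally eYFP-tagged A3F were seeded, incubated overnight at 37 deg C, dosed with compound, incubated overnight again at 37 deg C. Yellow fluorescence (Ex 488/Em 500-530) reported blocked Vif-mediated A3F-eYFP degradation.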
TRPML1 inh = inhibitors of human TRPML1 channel | Q9GZU1 | TRPML1-inducible cells, Ca2+ dye fluorescence, FDSS; stronger effect = lower value; inhibition of EC80 agonist-evoked calcium signal | activity change, negative = inhibition, % (concentration not given with the values) | actives 0.02% (n = 390,000); in the data active = activity change below about -50%; inconclusive = between about -30% and that limit;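 also: stimulus is agonist 54-4 at its EC80 concentration; % is scaled to controls: 0 for no effect and ±100 for the full control effect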
Target sequence (Q9GZU1 whole entry, looked up): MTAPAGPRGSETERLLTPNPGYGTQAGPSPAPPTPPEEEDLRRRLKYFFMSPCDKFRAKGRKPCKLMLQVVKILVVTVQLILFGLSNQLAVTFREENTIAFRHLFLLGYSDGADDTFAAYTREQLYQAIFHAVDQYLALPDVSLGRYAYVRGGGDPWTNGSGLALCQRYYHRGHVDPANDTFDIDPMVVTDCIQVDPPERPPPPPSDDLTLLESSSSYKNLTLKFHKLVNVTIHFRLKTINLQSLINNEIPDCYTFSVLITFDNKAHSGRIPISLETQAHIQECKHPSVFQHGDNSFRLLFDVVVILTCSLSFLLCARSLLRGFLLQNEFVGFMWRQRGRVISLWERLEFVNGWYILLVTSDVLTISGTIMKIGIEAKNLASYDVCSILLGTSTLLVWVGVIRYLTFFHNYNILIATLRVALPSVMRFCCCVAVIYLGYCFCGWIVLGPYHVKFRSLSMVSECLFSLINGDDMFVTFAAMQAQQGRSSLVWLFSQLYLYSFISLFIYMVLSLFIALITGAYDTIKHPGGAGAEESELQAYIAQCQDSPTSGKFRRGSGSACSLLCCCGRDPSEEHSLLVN
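Tet-induced TRPML1-DL cells loaded with Ca8 no-wash calcium dye were read kinetically on FDSS. Compound addition was followed by EC80 agonist 54-4 (4 uM final); inhibition was read over 110 s.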
TRPML1 agonist = activates the human TRPML1 channel | Q9GZU1 | activation, % (concentration not given with the values) | AID 624414 | actives 0.12% (n = 410,000) | TRPML1-expressing cells, Ca2+ dye fluorescence, FDSS; in the data active = activation above about 50%; inconclusive = mostly about 30% to 49%; also: 0% is about no effect
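Tetracycline-induced TRPML1-DL cells are seeded and incubated overnight before loading with a no-wash Ca2+ dye and quencher. Agonist activity is taken from the 110 s fluorescence read following compound pin-transfer on an FDSS, before EC80 54-4 challenge.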
Vif-APOBEC3G blk = Vif-A3G binding inhibition | Q9HC16 | HeLa A3G-eYFP + Vif (tagged APOBEC3G with the HIV-1 protein that degrades it), YFP fluorescence, overnight | Potency, µM (top dose mostly 46.1 µM), without a hit: top-dose activity, negative = active, actives largely listed as inhibitors | actives 0.076% (n = 410,000) | AID 602310; also: potency is read from the fitted curve at half-maximal effect; % is scaled to controls: 0 for no effect and ±100 for the full control effect; nearly all actives have a fitted effect of over 60% in size
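Read-out is eYFP fluorescence (Ex 488/Em 500-530) from Vif-expressing HeLa A3G-eYFP cells; more signal means A3G escaped Vif-mediated degradation. Cells plated overnight, compound pinned in, incubated overnight at 37 deg C.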
An asterisk follows results filed as active; i = inactive; ? = inconclusive; . = no result shown; [ ] = another dose, or the depositor's remark. Shown are actives, neighbours in structure and some others; about 0.52% of the full set was active somewhere. Unless noted, calls follow the shape of the dose curve; as a rule, active = well fitted curve in the direction sought with a large enough effect; inconclusive = small, poorly fitted or top-dose-only effect, or another doubt; inactive = no such curve, though single readings can be large; an effect the other way counts as inactive or inconclusive.

SMILES | PINK1 expr mod | Vif-APOBEC3F blk | TRPML1 inh | TRPML1 agonist | Vif-APOBEC3G blk
COc1ccc(N2CCN(C(c3ccccc3)c3nnnn3C(C)C)CC2)cc1 (centres undefined) | 1% | . | . | 61* | 0%
COc1ccc(S(=O)(=O)Nc2ccccc2-c2nc3ccccc3[nH]c2=O)cc1 | 8% | 3.5µM* | 5 | 0 | ?
Cc1ccc2c(Cl)c(C)c(N3CCCC3)nc2n1 | 0% | 22µM* | 11 | 2 | 2%
OC1=C(O)c2nc3cc(F)ccc3nc21 | 0% | 4% | -3 | 1 | 1%
CC1(C)CC(=O)C2=C(C1)NC(SCC(=O)Nc1ccccc1)=C(C#N)C21CCCCC1 | ? | -5% | 14 | 3 | 0%
CC(=O)OCCn1c(C)[n+](CCOC(C)=O)c2cc(Cl)c(Cl)cc21 | 5% | 14% | -7 | -1 | 5%
Cc1ccc(C)c(N2CCN(C(=O)CCS(=O)(=O)c3cc(Br)cc4c3N(C(=O)C3CC3)CC4)CC2)c1 | -1% | 0% | 13 | 0 | 5%
CCOC(=O)N(C)[C@H]1C[C@H]2c3[nH]c4ccccc4c3CCN2C[C@H]1[C@H](C)O | 1% | . | . | 0 | -18%
CCN(CC)c1ccc(/C=C2\C(=O)c3ccc(C(=O)O)cc3C2=O)cc1 | 0% | ? | -16 | 78* | -5%
C/C(=N\NC(=O)C1CCCC1)c1ccc(Cl)cc1 | -1% | 1% | -6 | -1 | -2%
Cc1cc(N/N=C/c2ccc([N+](=O)[O-])o2)nc2ccccc12 | ? | ? | 44 | 13 | 11µM*
CN(C)c1ccc(/C=N/NC(=O)CN(c2cccc(Cl)c2)S(C)(=O)=O)cc1Br | 12% | -1% | 28 | 0 | 3%
CC(=O)Nc1sc2c(c1-c1nc3ccccc3s1)CCN(C(C)C)C2 | -2% | 11µM* | 19 | 10 | 11µM*
CCN1/C(=C/c2ccc3cc(C)ccc3[n+]2CC)Sc2cc(C)c(C)cc21 | ? | ? | 2 | 16 | ?
CC(=O)Nc1ccc(NC(=O)C(C)OC(=O)c2ccccc2NS(=O)(=O)c2cccs2)cc1 (centres undefined) | 0% | -11% | -4 | 0 | -5%
O=C1C(Cl)=C(Nc2ccccc2)C(=O)c2ccccc21 | -2% | 1% | -5 | -1 | -11%
Cc1cccc(C)c1Nc1sc(C(=O)c2ccccc2)c(N)c1C(=O)Nc1ccc(F)cc1 | 45µM* | -20% | 16 | 4 | -6%
COc1ccc(NC(=O)CN(C)C(=O)C2CCCO2)cc1 (centres undefined) | 2% | 0% | -3 | 0 | 2%
Cn1c(=O)c2cc(NC(=O)Cc3ccccc3F)ccc2n1-c1ccc(C(C)(C)C)cc1 | 28% | . | . | 63* | -20%
O=C(COc1ccccc1/C=C1\SC(=S)NC1=O)Nc1ccc(F)cc1 | 32µM* | ? | -10 | -1 | -6%
C[n+]1ccc(C(=O)N/N=C/c2ccco2)cc1 | 2% | -8% | 30 | 0 | 2%
CCCCCCc1cc2cc(-c3cn4c(n3)sc3cc(OC)ccc34)c(=O)oc2cc1O | 1% | 9% | -71* | 3 | 6%
COc1cc([C@@H]2[C@H]3CN(C)CC=C3C(C#N)=C(N)C2(C#N)C#N)cc2c1OCO2 | 18µM* | -26% | 9 | 2 | -14%
O=S(=O)(c1ccc(Cl)cc1)N1CCCc2ccccc21 | 3% | -4% | 83 | 3 | -12%
COc1cc(OC)c(NC(=O)c2nn(-c3ccc(C)cc3)c(=O)c3c2c2ccccc2n3C)cc1Cl | 3% | . | 1 | 1 | .
SMILES | PINK1 expr mod | Vif-APOBEC3F blk | TRPML1 inh | TRPML1 agonist | Vif-APOBEC3G blk
CCN1/C(=C/C=C/c2oc3ccc(-c4ccccc4)cc3[n+]2CC)Oc2ccc(-c3ccccc3)cc21 | ? | 5% | -16 | 80* | 8%
O=[N+]([O-])c1ccc2[nH]c(O)c(N=Nc3ccc(F)cc3)c2c1 | 28µM* | -32% | 21 | 0 | 0%
CSc1ccccc1NC(=O)COC(=O)CCC(=O)c1ccc(F)cc1 | -1% | -1% | -15 | 1 | -1%
N#Cc1c(C(F)(F)F)cc(-c2ccccc2)nc1SCC(=O)Nc1sc2c(c1C#N)CCC2 | 13µM* | ? | 2 | 1 | ?
CC1(C)Cc2ccccc2C2CC(O)C(=O)N21 (centres undefined) | . | 25µM* | 18 | 1 | ?
CCn1cc(C(=O)O)c(=O)c2cc(F)c(N3CCN(S(=O)(=O)c4ccc(NC(=O)OC)cc4)CC3)cc21 | 32µM* | -5% | -10 | 0 | -5%
N#C/C(=C\c1ccc(N2CCCCC2)o1)C(=O)Nc1cccc(Br)c1 | 6.3µM* | i | ? | 119* | -10%
Cc1cccc(NC(=O)Cn2c(=O)n(Cc3ccc4c(c3)OCO4)c(=O)c3ccccc32)c1 | 1% | 2% | -28 | 0 | -5%
CCc1ccc(N=C2NC(=O)/C(=C/c3cc(OC)c(O)c(OC)c3)S2)cc1 | 2% | ? | . | . | ?
O=[N+]([O-])c1ccc(N=Nc2c(O)[nH]c3ccc(F)cc23)cc1 | 1% | ? | 1 | -1 | -27%
CCOC(=O)/C(=C/C=C1\Sc2cc(C)c(C)cc2N1CC)C(C)=O | ? | -24% | -3 | 90* | 1%
COc1ccc(C(=O)NCc2nnc(SCC(=O)Nc3ccccc3)n2-c2ccccc2)cc1 | 1% | 0% | -13 | 1 | 4%
Cc1c(C(=O)Nc2ccccc2)c2ccc(C(F)(F)F)cc2n1O | 45µM* | 2% | -4 | 1 | -2%
O=c1[nH]c2ccc([N+](=O)[O-])cc2nc1/C=C(\O)c1ccccc1 | 28µM* | ? | 3 | 2 | -4%
C[C@@H]1CN([C@H](C)CO)C(=O)Cc2cc(NC(=O)Nc3ccccc3)ccc2O[C@@H]1CN(C)C(=O)Nc1ccc2c(c1)OCO2 | 1% | 9% | -7 | 0 | -1%
Cc1c(CCC(=O)NCCc2ccccc2F)c(=O)oc2cc(O)ccc12 | 2% | -2% | -8 | 0 | 0%
Cc1ccc2[nH]c(C)c(/C=C/c3cc[n+](C)cc3)c2c1 | 14µM* | -372% | 7 | 10 | 1.3µM*
